Some test systems named below: DU-145 prostate; MALME-3M melanoma; MDA-MB-231 breast; RXF 393 renal; SF-268 CNS; SF-295 CNS; SF-539 CNS; UACC-257 melanoma; M14 melanoma; HCT-15 colon; HT29 colon; SNB-75 CNS; SNB-19 CNS; SK-MEL-5 melanoma; UACC-62 melanoma; LOX IMVI melanoma; SK-MEL-28 melanoma; U251 CNS; PC-3 prostate.
Assay in all cases: NCI-60 one-dose screen, 48 h (100 = growth as untreated, 0 = no growth, -100 = all killed)
Settings in all cases: 10 µM unless noted

The panel holds about 83,000 compounds, 20% with a hit somewhere; the sample as a whole holds those more often.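 48-hour exposure, single concentration, 96-well plates; percent growth endpoint where 0 means no net growth. Active: below 10.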 Values without a mark were called inactive. Calls of active or inactive are those of the source.

As to `CC[C@H]1[C@@H]2C=C[C@@H]3[C@H]4C/C=C\C(=O)NCCC[C@@H]5NC(=O)/C(=C(O)/C=C/[C@@H]4C[C@@H]3[C@H]2C[C@H]1C)C5=O`, the growth in the experiment with DU-145 prostate was -94% (active); in the experiment with MALME-3M melanoma, -6.22% (active); with MDA-MB-231 breast, -2.91% (active); in the experiment with RXF 393 renal it was -86.1% (active); with SF-268 CNS, -55.5% (active); in the experiment on SF-295 CNS it was -53.2% (active). Further, the growth is -20.8% (active) with SF-539 CNS; 23.4% with UACC-257 melanoma; -10.9% (active) in the experiment with M14 melanoma; -29.4% (active) in the experiment on HCT-15 colon; 14.4% in the experiment on HT29 colon; -85.6% (active) in the experiment with SNB-75 CNS. Also, the growth with SNB-19 CNS is -40.6% (active); in the experiment with SK-MEL-5 melanoma, -70.4% (active); with UACC-62 melanoma it was 72.6%; in the experiment on LOX IMVI melanoma, -84.8% (active); in the experiment on SK-MEL-28 melanoma it was 60.9%.

Take `CC(=O)c1cc2c(N)c(C(=O)Nc3cccc(Cl)c3)sc2nc1C`: the growth in the experiment on DU-145 prostate is 87.3%; in the experiment on MALME-3M melanoma, 102%; with MDA-MB-231 breast, 87.5%; in the experiment with RXF 393 renal, 79.7%; in the experiment on SF-268 CNS, 93.2%; in the experiment with SF-295 CNS, 84.3%. In addition, the growth is 85.3% with SF-539 CNS; 82.5% with UACC-257 melanoma; 67.1% with M14 melanoma; 72.4% in the experiment on HCT-15 colon; 82.3% in the experiment with HT29 colon; 82.6% in the experiment on SNB-75 CNS. For the same compound, the growth in the experiment on SNB-19 CNS was 91.3%; in the experiment on U251 CNS, 91.4%; in the experiment with PC-3 prostate, 74.4%; in the experiment with SK-MEL-5 melanoma it was 43.2%; with UACC-62 melanoma, 56.2%; in the experiment with LOX IMVI melanoma it was 89.5%. In addition, the growth in the experiment with SK-MEL-28 melanoma was 92.9%.

As to `Cc1ccc2c(C3C(C#N)=C(N)Oc4cc5ccccc5cc43)cc(=O)oc2c1` (stereo unspecified), the growth in the experiment on DU-145 prostate is 16%; with MALME-3M melanoma, 66.4%; in the experiment on MDA-MB-231 breast it was 50.6%; in the experiment on RXF 393 renal, -11% (active); with SF-268 CNS, 54.6%; in the experiment on SF-295 CNS it was 9.32% (active). In addition, the growth in the experiment with SF-539 CNS was 2.31% (active); in the experiment on UACC-257 melanoma, 67.8%; in the experiment with M14 melanoma, 0.37% (active); in the experiment with HCT-15 colon, 31%; in the experiment on HT29 colon, 6.66% (active); with SNB-75 CNS, 20.3%. Also, the growth in the experiment on SNB-19 CNS was 29.9%; in the experiment on U251 CNS, 23.5%; in the experiment with SK-MEL-5 melanoma it was 13.6%; with UACC-62 melanoma, 39.2%; in the experiment on LOX IMVI melanoma it was 38.4%; in the experiment with SK-MEL-28 melanoma, 64.4%.

Take `Fc1cccc(F)c1C#Cc1ccc2cccnc2c1`: the growth in the experiment with DU-145 prostate is 96.5%; with MALME-3M melanoma, 90.3%; in the experiment with MDA-MB-231 breast it was 78%; with RXF 393 renal, 101%; with SF-268 CNS it was 88.6%; with SF-295 CNS, 101%. Besides, the growth with SF-539 CNS was 102%; with UACC-257 melanoma, 88.2%; with M14 melanoma, 95.7%; in the experiment with HCT-15 colon, 74.9%; with HT29 colon it was 69%; in the experiment with SNB-75 CNS it was 97.8%. Moreover, the growth in the experiment on SNB-19 CNS is 91.3%; in the experiment on U251 CNS, 80.6%; in the experiment on PC-3 prostate it was 86.1%; in the experiment on SK-MEL-5 melanoma, 71.9%; with UACC-62 melanoma, 71.3%; with LOX IMVI melanoma, 86.9%. Moreover, the growth with SK-MEL-28 melanoma was 106%.

`COc1ccc(-c2coc3c(CO)c(O)ccc3c2=O)cc1`: the growth in the experiment on DU-145 prostate was 9.29% (active); with MALME-3M melanoma, 21.3%; in the experiment on MDA-MB-231 breast it was 25%; with RXF 393 renal, -27.4% (active); in the experiment with SF-268 CNS, 22.2%; with SF-295 CNS it was 23.1%. For the same compound, the growth is 47.9% in the experiment with SF-539 CNS; 90.3% in the experiment on UACC-257 melanoma; 75.5% in the experiment on M14 melanoma; 43.2% in the experiment with HCT-15 colon; 85.8% in the experiment on HT29 colon; 115% in the experiment on SNB-75 CNS. Moreover, the growth was 72.5% with SNB-19 CNS; -58.9% (active) in the experiment with U251 CNS; 58.7% in the experiment on SK-MEL-5 melanoma; 32.5% with UACC-62 melanoma; -27.9% (active) in the experiment on LOX IMVI melanoma; 88.8% with SK-MEL-28 melanoma.

Turning to `Cc1cc(N2CCOCC2)nc(N(CCNc2ccnc3cc(Cl)ccc23)Cc2ccco2)n1`, the growth with DU-145 prostate was 53.4%; in the experiment on MALME-3M melanoma it was 62.8%; with MDA-MB-231 breast it was 7.62% (active); in the experiment with RXF 393 renal, 10.6%; in the experiment on SF-268 CNS it was 71.8%; in the experiment with SF-295 CNS, 6.25% (active). For the same compound, the growth in the experiment with SF-539 CNS was -31.8% (active); in the experiment on UACC-257 melanoma, 49.8%; in the experiment on M14 melanoma it was 39.5%; in the experiment with HCT-15 colon it was 35.8%; with HT29 colon it was 3.4% (active); in the experiment on SNB-75 CNS, 59.5%. Moreover, the growth is 41.5% in the experiment with SNB-19 CNS; 6.13% (active) in the experiment with U251 CNS; 39.7% in the experiment on SK-MEL-5 melanoma; 26% in the experiment with UACC-62 melanoma; 18.1% in the experiment with LOX IMVI melanoma; 52.4% with SK-MEL-28 melanoma.

As to `C=C1C(=O)O[C@H]2[C@H]1CC/C(COC(=O)c1cc(OC)c(OC)c(OC)c1)=C\CC[C@@]1(C)O[C@@H]21`, the growth was -23.8% (active) in the experiment with DU-145 prostate; -57.7% (active) in the experiment with MALME-3M melanoma; -39% (active) in the experiment with MDA-MB-231 breast; -87.8% (active) in the experiment on RXF 393 renal; 16.5% in the experiment on SF-268 CNS; 51% with SF-295 CNS. Besides, the growth is -48.3% (active) in the experiment with SF-539 CNS; -41.3% (active) in the experiment on UACC-257 melanoma; -36.7% (active) with M14 melanoma; -42.8% (active) in the experiment on HCT-15 colon; -80.2% (active) in the experiment with HT29 colon; 45.9% in the experiment on SNB-75 CNS. Besides, the growth in the experiment on SNB-19 CNS is 30.5%; in the experiment with U251 CNS, 9.17% (active); in the experiment on UACC-62 melanoma, -50.7% (active); in the experiment with LOX IMVI melanoma, -94.9% (active); in the experiment with SK-MEL-28 melanoma, -36.5% (active).

These data come from PubChem BioAssay (NCI).
